The record followed here is PubChem BioAssay (NCI).

About 79,000 compounds went through this panel and 15% of them were active in at least one assay; those are over-represented in the sample as a whole. Values without a mark were called inactive. Calls of active or inactive are those of the source. No stated cut-off is given here; in the data, active means growth inhibition above about 70%; inactive means the rest.

A short description of the first assay: NCI Yeast Anticancer Drug Screen. Data for the wt1 strain (AID 149).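 Further: 0% = growth of vehicle-treated wt1 cultures.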 The conditions noted are these: S. cerevisiae wt1 strain (SPY 50644) growth inhibition; at 1.2 µM; stronger effect = higher value. In short, it runs like this:
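wt1 strain grown with compound or vehicle; inhibition taken from the growth difference.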
In the case of `C/C(=N\NC(=S)SCc1ccccc1)c1ccccn1`, the growth inhibition is -13%.

As to `CC[C@@]1(O)C(=O)OCc2c1cc1n(c2=O)Cc2cc3c(N)cccc3nc2-1`, the growth inhibition was 22%.

Consider `CN(C)c1ccc(Sc2ccc3nc(N)nc(N)c3c2)cc1`, for which the growth inhibition was 15%.

Regarding `CC(=O)OCCOCNC(=S)N/N=C(\C)c1cnccn1`, the growth inhibition is -14%.

As for `COc1ccc(C2c3cc4c(cc3OC(C)(O)C2C)OCO4)c(OC)c1` (stereo not drawn), the growth inhibition is -1%.

With `COc1cc(C2SCC(=O)N2c2ccc(-c3ccc(-n4c(-c5ccccc5)nc5ccccc5c4=O)cc3)cc2)cc(OC)c1OC` (stereo not drawn), the growth inhibition was 0%.

As to `COc1ccc(Br)c(C(=O)Sc2nnnn2-c2cccc(Cl)c2)c1`, the growth inhibition is 5%.

As to `O=C(NNc1ccnc2cc(Cl)ccc12)/C(=C\c1ccccc1Cl)NC(=O)c1ccccc1`, the growth inhibition was -80%.

As for `CSC(=S)Nc1cccc(C)n1`, the growth inhibition is -35%.

For `O=C(/C=C\c1ccc(Cl)cc1Cl)c1cccs1`, the growth inhibition is -2%.

With `COc1ccc(-c2cn(-c3ccc(I)cc3)c3ncnc(N)c23)cc1`, the growth inhibition was -4%.

On to `CN(C)c1ccc(C(C#N)=C(C#N)C#N)cc1`, for which the growth inhibition is -6%.

For `COc1cc(/C=C2\CCc3ccccc3C2=O)cc(OC)c1OC`, the growth inhibition was 9%.

For `CC(C)/C(Cl)=N\OC(=O)Nc1cccc(Cl)c1`, the growth inhibition is -2%.

As to `CC1(C)[C@@H]2CC[C@]1(C)[C@H](OC(=O)CSC#N)C2`, the growth inhibition was 1%.

For `NNC(=O)CCc1ccc2ccc3ccccc3c2c1`, the growth inhibition is 1%.

On to `COc1ccc(/C(C)=N/OC(=O)c2c(-c3ccccc3Cl)noc2C)cc1CN1CCOCC1`, for which the growth inhibition was -7%.

On to `C=CC(C)(O)CCC1C(=C)C(O)CC2C(C)(C)CCCC12C` (stereo not drawn), for which the growth inhibition is -26%.

On to `S=C(Nc1ccc(Cl)c(Cl)c1)SCc1ccc2c(c1)OCO2`, for which the growth inhibition is 1%.

On to `COc1cc(C2C3=C(COC3=O)Oc3cc4c(cc32)OCO4)ccc1O` (stereo not drawn), for which the growth inhibition is -2%.

Take `S=C(Nc1ccc(Cl)cc1)SC1CCCCC1`: the growth inhibition is 7%.

Take `Nc1nc(-c2cccnc2)cc(-c2cc(-c3cccnc3)nc(N)n2)n1`: the growth inhibition is 0%.

For the compound `COC1=CC(=O)C2C(C1=O)C(c1ccc(Cl)cc1)[C@@H]2C` (stereo partly drawn), the growth inhibition was 11%.

Regarding `c1ccc(-c2nc3cccnc3s2)cc1`, the growth inhibition was -2%.

`O=[N+]([O-])c1cc(CCl)ccc1CCl`: the growth inhibition is 2%.

As to `COc1ccc(/C=C2\SC(=S)N(/C=C/c3nc4ccccc4[nH]c3=O)C2=O)cc1OC`, the growth inhibition is 3%.

In the case of `CCCN(CCC)CC(O)c1cc(-c2ccc(Cl)cc2)nc2c(C)c(Cl)ccc12` (stereo not drawn), the growth inhibition was -1%.

As for `O=C(Nc1ccccc1)OCCc1ccc(Cl)c(Cl)c1`, the growth inhibition is -4%.

Turning to `CC(O)C(O)C(O)C(/C=N\Nc1ccccc1)=N/Nc1ccccc1` (stereo not drawn), the growth inhibition was 4%.

Consider `C#CCCCc1ccccc1`, for which the growth inhibition was -29%.

Consider `CC(=O)Cc1ccc[cH-]1.[Fe+2].c1cc[cH-]c1`, for which the growth inhibition was 1%.

On to `Cc1cc(I)ccc1N`, for which the growth inhibition was -8%.

As to `FC(F)(F)c1cc(NC(=S)N2c3ccccc3-n3cccc3C2c2cccnc2)cc(C(F)(F)F)c1` (stereo not drawn), the growth inhibition is 2%.

As for `CC(C)(CN1CCCCC1)C(=O)CC(SCCS(=O)(=O)O)c1ccc(Br)cc1` (stereo not drawn), the growth inhibition was 3%.

With `C[Si](C)(C)CNC(=O)OCc1ccccc1`, the growth inhibition was 2%.

On to `CC(C(=O)N1C(=O)N(C(=O)[C@H](C)C(O)c2ccccc2)[C@H](c2ccccc2)[C@H]1c1ccccc1)[C@@H](O)c1ccccc1` (stereo partly drawn), for which the growth inhibition was 1%.

Take `Oc1cccc2c(Cl)ccnc12`: the growth inhibition was 47%.

For `O=C1C=CC(=C(c2ccccc2)c2ccccc2)c2ccccc21`, the growth inhibition was 0%.

Consider `S=C(S)NN1CCOCC1`, for which the growth inhibition was 43%.

Staying with this assay, now noted: S. cerevisiae wt1 strain (SPY 50644) growth inhibition; at 3.7 µM; stronger effect = higher value.
As to `C/C(=N\NC(=S)SCc1ccccc1)c1ccccn1`, the growth inhibition was -15%.

In the case of `CC[C@@]1(O)C(=O)OCc2c1cc1n(c2=O)Cc2cc3c(N)cccc3nc2-1`, the growth inhibition is 13%.

On to `CN(C)c1ccc(Sc2ccc3nc(N)nc(N)c3c2)cc1`, for which the growth inhibition was 12%.

As to `CC(=O)OCCOCNC(=S)N/N=C(\C)c1cnccn1`, the growth inhibition is -11%.

Take `COc1ccc(C2c3cc4c(cc3OC(C)(O)C2C)OCO4)c(OC)c1` (stereo not drawn): the growth inhibition is 3%.

As for `COc1cc(C2SCC(=O)N2c2ccc(-c3ccc(-n4c(-c5ccccc5)nc5ccccc5c4=O)cc3)cc2)cc(OC)c1OC` (stereo not drawn), the growth inhibition was 0%.

Take `COc1ccc(Br)c(C(=O)Sc2nnnn2-c2cccc(Cl)c2)c1`: the growth inhibition was 17%.

Regarding `O=C(NNc1ccnc2cc(Cl)ccc12)/C(=C\c1ccccc1Cl)NC(=O)c1ccccc1`, the growth inhibition was -1%.

In the case of `CSC(=S)Nc1cccc(C)n1`, the growth inhibition is -24%.

For `O=C(/C=C\c1ccc(Cl)cc1Cl)c1cccs1`, the growth inhibition is 0%.

In the case of `COc1ccc(-c2cn(-c3ccc(I)cc3)c3ncnc(N)c23)cc1`, the growth inhibition is -4%.

Turning to `CN(C)c1ccc(C(C#N)=C(C#N)C#N)cc1`, the growth inhibition was -5%.

`COc1cc(/C=C2\CCc3ccccc3C2=O)cc(OC)c1OC`: the growth inhibition is 3%.

`CC(C)/C(Cl)=N\OC(=O)Nc1cccc(Cl)c1`: the growth inhibition was 0%.

On to `CC1(C)[C@@H]2CC[C@]1(C)[C@H](OC(=O)CSC#N)C2`, for which the growth inhibition is 4%.

Take `NNC(=O)CCc1ccc2ccc3ccccc3c2c1`: the growth inhibition was 3%.

Consider `COc1ccc(/C(C)=N/OC(=O)c2c(-c3ccccc3Cl)noc2C)cc1CN1CCOCC1`, for which the growth inhibition is -10%.

Regarding `C=CC(C)(O)CCC1C(=C)C(O)CC2C(C)(C)CCCC12C` (stereo not drawn), the growth inhibition was -10%.

Regarding `S=C(Nc1ccc(Cl)c(Cl)c1)SCc1ccc2c(c1)OCO2`, the growth inhibition was 49%.

For the compound `COc1cc(C2C3=C(COC3=O)Oc3cc4c(cc32)OCO4)ccc1O` (stereo not drawn), the growth inhibition is -7%.

`S=C(Nc1ccc(Cl)cc1)SC1CCCCC1`: the growth inhibition is 0%.

Turning to `Nc1nc(-c2cccnc2)cc(-c2cc(-c3cccnc3)nc(N)n2)n1`, the growth inhibition is -1%.

`COC1=CC(=O)C2C(C1=O)C(c1ccc(Cl)cc1)[C@@H]2C` (stereo partly drawn): the growth inhibition was 23%.

In the case of `c1ccc(-c2nc3cccnc3s2)cc1`, the growth inhibition was -4%.

Turning to `O=[N+]([O-])c1cc(CCl)ccc1CCl`, the growth inhibition was 8%.

With `COc1ccc(/C=C2\SC(=S)N(/C=C/c3nc4ccccc4[nH]c3=O)C2=O)cc1OC`, the growth inhibition was 5%.

Turning to `CCCN(CCC)CC(O)c1cc(-c2ccc(Cl)cc2)nc2c(C)c(Cl)ccc12` (stereo not drawn), the growth inhibition is -3%.

Take `O=C(Nc1ccccc1)OCCc1ccc(Cl)c(Cl)c1`: the growth inhibition was -7%.

In the case of `CC(O)C(O)C(O)C(/C=N\Nc1ccccc1)=N/Nc1ccccc1` (stereo not drawn), the growth inhibition is 9%.

Turning to `C#CCCCc1ccccc1`, the growth inhibition is -24%.

For `CC(=O)Cc1ccc[cH-]1.[Fe+2].c1cc[cH-]c1`, the growth inhibition is 2%.

Take `Cc1cc(I)ccc1N`: the growth inhibition is 2%.

As to `FC(F)(F)c1cc(NC(=S)N2c3ccccc3-n3cccc3C2c2cccnc2)cc(C(F)(F)F)c1` (stereo not drawn), the growth inhibition was -5%.

As to `CC(C)(CN1CCCCC1)C(=O)CC(SCCS(=O)(=O)O)c1ccc(Br)cc1` (stereo not drawn), the growth inhibition was 6%.

As to `C[Si](C)(C)CNC(=O)OCc1ccccc1`, the growth inhibition is -2%.

Take `CC(C(=O)N1C(=O)N(C(=O)[C@H](C)C(O)c2ccccc2)[C@H](c2ccccc2)[C@H]1c1ccccc1)[C@@H](O)c1ccccc1` (stereo partly drawn): the growth inhibition is -1%.

As for `Oc1cccc2c(Cl)ccnc12`, the growth inhibition is 98% (active).

As to `O=C1C=CC(=C(c2ccccc2)c2ccccc2)c2ccccc21`, the growth inhibition was 1%.

With `S=C(S)NN1CCOCC1`, the growth inhibition was 29%.
